# Source: PubChem BioAssay
# The list is a sample of the results.
# aSyn 5UTR act: Activators via SNCA 5'UTR binding, MLPCN | hit rate 7.1% among 300,000 | alpha-synuclein 5'UTR reporter, activators screen | activity score, % (tested at 7.5 µM), hits read low; in the data active = activity score below about -60%
# The depositor's hits bear a star.
SMILES,aSyn 5UTR act
N#C/C(=C\C=C\c1ccccc1)C(=O)NCc1ccco1,-63*
O=C(c1ccccc1)c1cc2ccccc2o1,-149*
O=c1c(-c2cc3ccccc3o2)[n+]([O-])c2ccccc2n1OCc1ccccn1,-174*
CSC1=NC2(CCCCC2)CC12C=CC(=O)C=C2,-63*
CCOC(=O)c1c(C)oc2c1c1c(c3ccccc32)OCN(Cc2ccccn2)C1,-102*
CC(C)c1ccc(O)c(NC(=S)NC(=O)c2ccc3c(c2)OCO3)c1,-124*
COc1ccc(Nc2nc(N)c([N+](=O)[O-])c(NC3CCCCC3)n2)cc1,62
CCN(CC)c1ccc(-c2nn3c(-c4n[nH]c5c4CCC5)nnc3s2)cc1,72
Cc1cccc(C)c1NC(=O)c1c[nH]c2ccccc12,-120*
COc1ccc(Cc2nn3c(-c4ccccc4Br)nnc3s2)cc1,37
Cc1cccc(C)c1OCc1cc(C(=O)N2CCC(c3ccccc3)CC2)no1,-80*
Nc1ccccc1C(=O)N=Nc1[nH]c(N)c2ccccc12,-101*
O=C(Nc1ccnc(-c2cccnc2)n1)c1ccc(Cl)c(Cl)c1,-63*
Cc1cc(NC(=O)c2ccccc2[N+](=O)[O-])ccc1Br,-130*
O=[N+]([O-])c1ccc(N=Nc2ncc[nH]2)cc1,-96*
COc1ccc(/C=N/NC(=O)c2ccn[nH]2)cc1CSc1ccccn1,-67*
CC(C)CCNC(=O)C(=O)Nc1ccc2c(c1)N(S(=O)(=O)c1cccs1)CCC2,-73*
Cc1cccc(CSc2nnc(-c3ccccn3)n2N)c1,-69*
Cn1nnc(NC(=O)c2ccc(C(C)(C)C)cc2)n1,-95*
C[C@@H]1CC=C[C@H]2[C@H]1C(=O)N(Cc1ccccc1)[C@H]2c1ccc(-c2cc3ccccc3s2)cc1F,-138*
Cc1ccc(S(=O)(=O)CC(=O)c2ccc3c(c2)OCCO3)cc1,-70*
O=C(Nc1cccc(-c2csc(Nc3ccc(Cl)cc3)n2)c1)c1cccc(C(F)(F)F)c1,-71*
NC(=O)c1ccccc1N/C=C/C(=O)c1ccco1,-97*
Cc1sc2nc3ccc(N4CCCCC4)nn3c(=O)c2c1C,-181*
N#Cc1cc(-c2ccccc2)nn1-c1ccccc1,-68*
SMILES,aSyn 5UTR act
O=C(c1ccc(COc2ccc(Cl)cc2Cl)o1)N1CCCC1,-63*
COCCn1c(C)cc(C(=O)COC(=O)c2cc3c(s2)CCC3)c1C,-78*
CCOc1ccc(OCc2cccc(C(=O)Nc3ccc(CN4CCCCC4)cc3)c2)cc1,61
N/C(=N\OC(=O)CC1CCCCC1)c1cccc(Br)c1,-84*
O=C(C1COc2ccccc2O1)N1CCc2ccccc21 (configuration not stated),-106*
Cc1ccc(C(=O)c2cc([N+](=O)[O-])ccc2N2CCCCC2)cc1,81
CCC(=O)Nc1ccccc1C(=O)C(=O)Nc1ccccc1,-70*
CO/N=C/C(=N\Nc1ccc(OC)cc1)C(=O)c1ccc(OC)cc1,-71*
Cc1ccc2nc(SCC(=O)Nc3cc(C(F)(F)F)ccc3N3CCOCC3)[nH]c2c1,96
Cc1ccc(NC(=O)Nc2nnc(-c3ccccc3)o2)cc1,-75*
O=C(c1cc(COc2ccc(F)cc2Cl)on1)N1CC2C[C@@H]3CC1C[C@H](C2)C3,-190*
CCCc1ccc2oc(C(=O)N(C)Cc3cnccn3)c(C)c2c1,-73*
COc1ccc(Nc2n[nH]c(C)c2[N+](=O)[O-])cc1,-102*
CCC(C)NC(=O)c1cc(-c2ccc(OC)cc2)on1 (configuration not stated),-118*
COc1ccc(OC)c(Nc2nc(NCCO)c3ccccc3n2)c1,-68*
C/C(=N\NC(=O)c1ccc(Cl)cc1)c1ccccn1,-63*
O=C(Nc1ccccc1)N1CCc2ccccc21,-117*
CCCCOc1ccc(C(=O)Nc2ccc3c(c2)OCO3)cc1,-93*
O=C(c1ccc2c(c1)OCO2)N1CCc2ccccc2C1,-113*
C=CCOc1ccc2c(c1)C(=NO)c1cc(OCC=C)ccc1-2,-94*
Cc1ccc(-n2nnc(-c3cc4ccccc4n3C)n2)cc1,-88*
CCCc1nn(C)c(C(=O)Nc2ccc3ccccc3c2)c1Cl,-204*
Cc1ccc2c(CN3CCC(C)CC3)cc(=O)oc2c1C,-126*
O=C1C2=C(c3ccccc31)[N+](=O)C1CCCCC1N2[O-] (configuration not stated),-73*
COc1ccc(-c2cc3ccccc3oc2=O)cc1NC(=O)c1ccc([N+](=O)[O-])o1,-240*
SMILES,aSyn 5UTR act
Cc1cc(N/N=C/c2ccncc2)nc2ccccc12,-137*
N=c1oc2ccccc2cc1-c1nc(-c2ccccc2)cs1,-64*
COC(=O)N/N=C\c1ccccc1OC/C=C/c1ccccc1,-123*
COc1cccc(NC(=O)C(C)SCc2ccccc2)c1 (configuration not stated),-63*
Cc1ccc(CNC(=O)Nc2ccc(C)cc2)cc1,-75*
NC(=S)Nc1cccc2cc3ccccc3cc12,-101*
Cc1ccc(C(=O)Cn2c(=N)n(N)c3ccccc32)cc1,-166*
C/C(=N\NC(=O)c1ccc([N+](=O)[O-])cc1Cl)c1ccccc1,-148*
COC(=O)c1ccc2nc(NC(=O)CSCC(=O)OCC(=O)c3ccccc3)sc2c1,-73*
CCC1(c2ccccc2)NC(=S)N(c2ccc(C)cc2)N1 (configuration not stated),-85*
COc1cccc(Nc2cc(C)c3ccccc3n2)c1,-63*
COc1nc(Nc2ccc(C(C)C)cc2)nc(OC)n1,-111*
CCOC(=O)c1c(C)[nH]c(C=O)c1Cc1cccc(Cl)c1,53
CCCNC(=O)Nc1nc2ccccc2s1,-118*
